Results reported in PubChem BioAssay (NCATS).
Results filed as inconclusive are left out. Calls of active or inactive are those of the source. Unless noted, the rule behind the calls is not given here.

Tests used:
[1] = qHTS profiling for inhibitors of Plasmodium falciparum (HB3) proliferation (AID 743324; active = well fitted curve in the direction sought with a large enough effect; an effect the other way counts as inactive or inconclusive;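 note: 100% = DMSO vehicle wells and 0% = artemisinin-treated control wells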); details: Plasmodium falciparum HB3 blood-stage proliferation; at 28.7 µM (top of the series) unless noted
Procedure, shortened: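 SYBR Green fluorescence (485 ex/535 em) of lysed cultures, incubated overnight at room temperature in the dark, quantifies parasite DNA. Infected erythrocytes at 0.3% parasitemia and 2.5% hematocrit were exposed 72 h; values normalized to DMSO and 0.29 uM artemisinin controls.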

[2] = qHTS profiling of the MIPE4 collection as inhibitors of Plasmodium falciparum (3D7) proliferation (AID 743344);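 note: scaled between DMSO vehicle wells and 0.29 µM artemisinin as full inhibition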; details: P. falciparum 3D7 in erythrocytes, SYBR Green DNA fluorescence, 72 h; at 28.5 µM (top of the series) unless noted
Procedure, shortened: (§1)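 Parasite DNA was quantified by SYBR Green I fluorescence (ex 485, em 535 nm) after overnight lysis in saponin/Triton buffer at room temperature. Cultures at 0.3% parasitemia and 2.5% hematocrit were first exposed to compound for 72 h at 37 C; signals were normalised to artemisinin (0.29 uM) and vehicle wells.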

[3] = qHTS profiling of the MIPE4 collection as inhibitors of Plasmodium falciparum (DD2) proliferation (AID 743345); details: P. falciparum Dd2 in erythrocytes, SYBR Green DNA, 72 h; at 28.5 µM (top of the series) unless noted
Procedure, shortened: as §1

[4] = qHTS profiling of the MIPE4 collection as inhibitors of Plasmodium falciparum (DD2) proliferation (Rep 2) (AID 743346); details: P. falciparum Dd2 in erythrocytes, SYBR Green DNA, 72 h; at 28.5 µM (top of the series) unless noted
Procedure, shortened: as §1

[5] = qHTS profiling of the MIPE4 collection as inhibitors of Plasmodium falciparum (HB3) proliferation (AID 743347);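 note: plate controls were DMSO vehicle wells for no effect and artemisinin wells for full effect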; details: P. falciparum HB3 in erythrocytes, SYBR Green DNA, 72 h; at 28.5 µM (top of the series) unless noted
Procedure, shortened: as §1

[6] = High-throughput drug toxicity screening in the BPDCN cell line Gen2.2 (AID 1224824); details: Gen2.2 BPDCN cells; at 45.8 µM (top of the series) unless noted;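 note: cells exposed to compounds for 48 h before reading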
Procedure, shortened: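 CellTiter-Glo luminescence read after 48 h compound exposure at 37 C defines viability; percent activity set with DMSO as 100% and bortezomib (9.2 uM final) as 0%. 500 exponentially growing cells per well, RPMI plus 10% FBS.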

[7] = qHTS assay for measurement of the activity of small molecule inhibitors on Zika virus induced Caspase-3 activity in human astrocytoma cells (AID 1224859; active = well fitted curve in the direction sought with a large enough effect; an effect the other way counts as inactive or inconclusive;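 note: plate controls were ZIKV-infected untreated cells for no effect and uninfected cells for full effect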)
Procedure, shortened: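 Caspase activation in ZIKV-infected SNB-19 cells (2 FFU/cell, 6 h) measured by Caspase-Glo 3/7 luminescence after 30 min RT; compound pre-incubated 1 h; normalised to uninfected and infected controls.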

[8] = qHTS Screen of the MIPE 4.0 Collection Against Ewings Sarcoma (RDES) (AID 1259252; active = well fitted curve in the direction sought with a large enough effect; an effect the other way counts as inactive or inconclusive; note: nearly all actives have a fitted effect of over 35% in size; note: potency is the fitted concentration of half-maximal effect)
Procedure, shortened: (§2)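 Compound titrations go onto adherent log-phase cells 4 h after seeding, incubate 48 h at 37C, then CellTiter-Glo luminescence reports viability relative to DMSO and cell-free controls.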

[9] = Identifying Small Molecule Inhibitors of Pancreatic Cancer Stem Cells (SN12C, Spheroid) (AID 1259360; active = well fitted curve in the direction sought with a large enough effect; an effect the other way counts as inactive or inconclusive;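 note: 100% = DMSO-treated cells and 0% = wells without cells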); details: Potency: SN12C spheroid viability
Procedure, shortened: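 Adherent (2D) versus sphere (3D) formats; spheres generated 14 d in SCM beforehand. Compound transferred by pin tool after 4 h, 48 h incubation, CellTiter-Glo endpoint.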

[10] = Identifying Small Molecule Inhibitors of Pancreatic Cancer Stem Cells (A278, Adherent) (AID 1259361; active = well fitted curve in the direction sought with a large enough effect; an effect the other way counts as inactive or inconclusive; note: nearly all actives have a fitted effect of over 35% in size)
Procedure, shortened: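 Viability is scored by CellTiter-Glo luminescence 48 h after dosing, expressed as percent activity against vehicle and no-cell references. Spheroid formats rely on cells cultured 14 days in stem cell media beforehand.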

[11] = qHTS Screen of the MIPE 4.0 Collection Against Ewings Sarcoma (TC71) (AID 1259253; active = well fitted curve in the direction sought with a large enough effect; an effect the other way counts as inactive or inconclusive; note: nearly all actives have a fitted effect of over 40% in size; note: potency is the fitted concentration of half-maximal effect)
Procedure, shortened: as §2

[12] = qHTS Screen of the MIPE 4.0 Collection Against Ewings Sarcoma (EW8) (AID 1259255; active = well fitted curve in the direction sought with a large enough effect; an effect the other way counts as inactive or inconclusive; note: potency is the fitted concentration of half-maximal effect; nearly all actives have a fitted effect of over 35% in size)
Procedure, shortened: as §2

[13] = qHTS assay for measurement of the activity of small molecule inhibitors on Zika virus induced Caspase-3 activity in human iPSC derived neural progenitor cells (hNPCs) (AID 1224857; active = well fitted curve in the direction sought with a large enough effect; an effect the other way counts as inactive or inconclusive; note: % of control where 0% means no effect; nearly all actives have a fitted effect of over 65% in size)
Procedure, shortened: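 Zika virus (2 FFU/cell) infection of human iPSC-derived NPCs, 6 h, following 1 h compound preincubation. Read-out: Caspase-Glo 3/7 luminescence.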

[14] = qHTS Screen of the MIPE 4.0 Collection Against Ewings Sarcoma (TC32) (AID 1259256; active = well fitted curve in the direction sought with a large enough effect; an effect the other way counts as inactive or inconclusive; note: nearly all actives have a fitted effect of over 45% in size; note: potency is the fitted concentration of half-maximal effect)
Procedure, shortened: as §2

SMILES | remaining proliferation (% of control), lower = more inhibition [1] [%] | parasite growth, % of DMSO control [2] [%] | parasite growth remaining, % of DMSO control (lower = more inhibition) [3] [%] | parasite growth, % of control (lower = inhibition) [4] [%] | growth, % of control [5] [%] | cell viability, % of control (lower = more cytotoxic) [6] [%] | Potency [7] | Potency [8] | Potency [9] | IC50 (viability decrease) [10] | Potency [11] | Potency [12] | Potency [13] | Potency [14]
OCCn1cc(-c2ccc3c(c2)CCC3=NO)c(-c2ccncc2)n1 | 73.4 | 67.4 | 83.9 | 74.7 | 89.4 | 4.73 | inactive | 26.4 µM (active) | inactive | 16.6 µM (active) |  |  |  | 
CCC(C)SSc1ncc[nH]1 (stereo not drawn) |  | 86.2 | 94.1 | 89.6 | 92.3 | 7.07 |  | 23.5 µM (active) |  |  | 26.4 µM (active) | 11.8 µM (active) |  | 
CC(C)c1onc(-c2c(Cl)cccc2Cl)c1COc1ccc(C=Cc2cccc(C(=O)O)c2)c(Cl)c1 |  | 60.6 | 94.1 |  | 67.3 | 76.8 | inactive | inactive |  |  | 18.7 µM (active) |  | inactive | 
C[C@@]1(c2cc(-c3cncnc3)c(F)cc2F)CCSC(N)=N1 |  | 28.5 | 44.7 | 28.2 | 14 | 9.95 | inactive | inactive |  |  | inactive |  | inactive | inactive
C[C@@H]1CCO[C@H]2Cn3cc(C(=O)NCc4ccc(F)cc4F)c(=O)c(O)c3C(=O)N12 |  | 55 | 53.9 | 38.3 | 62.8 | 58.3 | inactive |  |  |  | 13.2 µM (active) | 20.9 µM (active) | inactive | 
N[C@@H](CC(=O)N1CCn2c(nnc2C(F)(F)F)C1)Cc1cc(F)c(F)cc1F |  | 94.7 | 104 | 84.5 |  | 162 | inactive |  |  |  | 16.6 µM (active) |  | inactive | 23.5 µM (active)
CN(C)CC[C@H](CSc1ccccc1)Nc1ccc(S(=O)(=O)NC(=O)c2ccc(N3CCN(Cc4ccccc4-c4ccc(Cl)cc4)CC3)cc2)cc1[N+](=O)[O-] | 41.4 | 34 | 61.7 | 31.1 | 4.32 | 8.88 | inactive |  |  |  | 16.6 µM (active) | 16.6 µM (active) | inactive | 4.18 µM (active)
C[C@H]1[C@H](O)O[C@@H]2O[C@@]3(C)CC[C@@H]4[C@H](C)CC[C@@H]1[C@@]24OO3 |  | 18.9 | 7.23 | 13.8 | 11.1 | 15.8 |  | 3.32 µM (active) |  |  | 1.48 µM (active) | 1.66 µM (active) | inactive | 
Cc1csc(-c2nnc(Nc3ccc(Oc4ncccc4-c4ccnc(N)n4)cc3)c3ccccc23)c1 | 51.2 | 38.3 | 81.1 | 47.8 | 26.8 | 24.7 | inactive | 0.0296 µM (active) |  |  |  | 0.0059 µM (active) | inactive | 
